In PubChem BioAssay (EPA / NIEHS):
“And” between values parts separate entries of the source, which are not always exact repeats. Equal values may be shown once. Results filed as inconclusive are left out. The source made the active and inactive calls. The calls were made as follows, unless noted: active = hit-call score of the fitted dose curve at least 0.9, where 1 is the maximum; inconclusive = response in the unintended direction; inactive = score below 0.9.

Tests used:
[1] = biological target: human Peroxisome Proliferator-activated Receptor delta (PPARd), PPARD (gene 5467) (UniProt Q03181); assay: ATG_PPARd_TRANS: Attagene TRANS-FACTORIAL HepG2 Assay for human Peroxisome Proliferator-activated Receptor delta (PPARd) (AID 2283002)
In short: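 Read-out is induced reporter mRNA, quantified by RT-PCR with fluorescent labelling and capillary electrophoresis after 24 h dosing. Cells are HepG2 transiently carrying multiple GAL4-UAS reporter units driven by exogenous NR-GAL4 chimeras; DMSO serves as baseline.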

[2] = biological target: Nuclear receptor subfamily 1 group I member 2 (Homo sapiens) (UniProt O75469); assay: ATG_PXR_TRANS: Attagene TRANS-FACTORIAL HepG2 Assay for human Pregnane X Receptor (PXR) (AID 2283008)
In short: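 HepG2 cells transiently transfected with GAL4-UAS reporter units and PXR-Gal4 chimera, exposed 24 h. Reporter mRNA quantified by RT-PCR, fluorescent labelling, HpaI digestion and capillary electrophoresis; gain of signal vs DMSO.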

[3] = biological target: Retinoic acid receptor RXR-alpha (Homo sapiens) (UniProt P19793); assay: ATG_RXRa_TRANS: Attagene TRANS-FACTORIAL HepG2 Assay for human Retinoid X Receptor alpha (RXRa) (AID 2283012)
In short: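 Transient transfection of human HepG2 with multiple GAL4-UAS reporter constructs; 24 h compound exposure; total RNA isolated, reverse-transcribed, PCR-amplified, 6-FAM labelled, HpaI-cut, resolved by capillary electrophoresis. Positive-direction fit versus DMSO.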

[4] = biological target: human Retinoid X Receptor beta (RXRb), RXRB (gene 6257) (UniProt P28702); assay: ATG_RXRb_TRANS: Attagene TRANS-FACTORIAL HepG2 Assay for human Retinoid X Receptor beta (RXRb) (AID 2283013)
In short: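 Transfect HepG2 with GAL4-UAS multi-reporter constructs (chimeric NR-Gal4, TRANS format); dose compound 24 h; isolate RNA, RT-PCR, FAM primer extension, HpaI digest; quantify by capillary electrophoresis; positive direction vs DMSO.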

[5] = biological target: human Thyroid Receptor alpha (THRa1), THRA (gene 7067) (UniProt P10827); assay: ATG_THRa1_TRANS: Attagene TRANS-FACTORIAL HepG2 Assay for human Thyroid Receptor alpha (THRa1) (AID 2283014)
In short: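 Transient HepG2 transfection, NR-Gal4 chimera driving GAL4-UAS reporters; 24 h compound exposure; total RNA, oligo(dT) RT, PCR, fluorescent primer extension, capillary electrophoresis. Upward direction vs DMSO control.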

[6] = biological target: human Vitamin D Receptor (VDR), VDR (gene 7421) (UniProt P11473); assay: ATG_VDR_TRANS: Attagene TRANS-FACTORIAL HepG2 Assay for human Vitamin D Receptor (VDR) (AID 2283022)
In short: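 RT-PCR/capillary electrophoresis read-out of reporter mRNA induction in transiently transfected HepG2; 24 h dosing; chimeric NR-Gal4 (TRANS format); gain-of-signal fit against DMSO baseline.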

[7] = biological target: human Retinoic Acid Receptor gamma (RARg), RARG (gene 5916) (UniProt P13631); assay: ATG_RARg_TRANS: Attagene TRANS-FACTORIAL HepG2 Assay for human Retinoic Acid Receptor gamma (RARg) (AID 2283009)
In short: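 Transient transfection of HepG2 with multi-reporter constructs, then 24 h chemical treatment. Total RNA isolated, reverse-transcribed, PCR-amplified, fluorescently labelled and resolved by capillary electrophoresis; activity scored as mRNA induction versus DMSO.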

[8] = biological target: human RAR-related Orphan Receptor beta (RORb), RORB (gene 6096) (UniProt Q92753); assay: ATG_RORb_TRANS: Attagene TRANS-FACTORIAL HepG2 Assay for human RAR-related Orphan Receptor beta (RORb) (AID 2283010)
In short: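 Readout is reporter-gene mRNA induction, detected as fluorescence after RT-PCR and capillary electrophoresis, fitted for gain of signal against DMSO controls. Transiently transfected HepG2 liver cells carrying GAL4-UAS reporter constructs were treated for 24 hours.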

[9] = biological target: human RAR-related Orphan Receptor gamma (RORg), RORC (gene 6097) (UniProt P51449); assay: ATG_RORg_TRANS: Attagene TRANS-FACTORIAL HepG2 Assay for human RAR-related Orphan Receptor gamma (RORg) (AID 2283011)
In short: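 Transient MRTU transfection of HepG2 (TRANS format, exogenous NR-Gal4 chimera). 24 h dosing. Total RNA → oligo(dT) RT → PCR → 6-FAM labelling → HpaI cut → CE. Gain vs DMSO.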

[10] = biological target: human Retinoic Acid Receptor beta (RARb), RARB (gene 5915) (UniProt P10826); assay: ATG_RARb_TRANS: Attagene TRANS-FACTORIAL HepG2 Assay for human Retinoic Acid Receptor beta (AID 2283004)
In short: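 Readout is reporter mRNA induction: RNA reverse-transcribed, PCR-amplified, FAM-labelled, HpaI-cut and resolved by capillary electrophoresis. Transiently transfected HepG2 cells carrying exogenous NR–Gal4 chimeras were dosed for 24 h; activity fitted upward relative to DMSO.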

[11] = biological target: Retinoic acid receptor alpha (Homo sapiens) (UniProt P10276); assay: ATG_RARa_TRANS: Attagene TRANS-FACTORIAL HepG2 Assay for human Retinoic Acid Receptor alpha (RARa) (AID 2283005)
In short: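 Reporter transcripts, measured by RT-PCR with fluorescent labeling and capillary electrophoresis after 24 h dosing, reflect activity of an exogenous human RARa–GAL4 fusion in transiently transfected HepG2. Fitted for increase relative to DMSO.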

[12] = biological target: Peroxisome proliferator-activated receptor gamma (Homo sapiens) (UniProt P37231); assay: ATG_PPARg_TRANS: Attagene TRANS-FACTORIAL HepG2 Assay for human Peroxisome Proliferator-activated Receptor-gamma (PPARg) (AID 2283007)
In short: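 HepG2 cells transiently transfected with multiplexed GAL4-UAS reporter units and exogenous chimeric NR-Gal4 proteins; reporter mRNA quantified after 24 h compound exposure by RT-PCR, fluorescent labelling, HpaI digestion and capillary electrophoresis; gain-of-signal fitted versus DMSO baseline.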

[13] = read-out: Intercellular Adhesion Molecule 1 (ICAM1), ICAM1 (gene 3383); assay: BSK_3C_ICAM1: BioMAP Diversity Plus: 3C Assay for Intercellular Adhesion Molecule 1 (ICAM1) Biomarker Activity (AID 2283003; active = hit-call score of the fitted dose curve at least 0.9, where 1 is the maximum; inactive = score below 0.9); details: primary human endothelial cells (HUVEC); actives raise or lower the signal
In short: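 ICAM-1 levels measured by ELISA after HUVEC cultures in the 3C system had been dosed for 24 h. Gain or loss of signal relative to DMSO was fitted in both directions.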

[14] = BSK_3C_Proliferation: Cell Proliferation Assessment in the BioMAP Diversity Plus: 3C Assay (AID 2283006; active = hit-call score of the fitted dose curve at least 0.9, where 1 is the maximum; inactive = score below 0.9;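 as to AC50: potency may reflect either rise or fall in cell number versus DMSO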); details: primary human endothelial cells (HUVEC)
In short: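 Read-out is total protein by SRB absorbance at 560 nm, taken as a proxy for relative cell number. Primary human umbilical vein endothelium cultured below confluence was dosed for 48 h, TCA-fixed and SRB-stained; curves were fitted bidirectionally versus DMSO.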

[15] = read-out: E-selectin (Homo sapiens) (UniProt P16581); assay: BSK_3C_Eselectin: BioMAP Diversity Plus: 3C Assay for Eselectin Biomarker Activity (AID 2283015; active = hit-call score of the fitted dose curve at least 0.9, where 1 is the maximum; inactive = score below 0.9); details: primary human endothelial cells (HUVEC); actives raise or lower the signal
In short: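 HUVEC, 3C stimulation; compound exposure 24 h; E-selectin by ELISA; gain- or loss-of-signal fitted bidirectionally vs DMSO baseline.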

[16] = read-out: Interleukin-1 alpha (IL1a), IL1A (gene 3552); assay: BSK_BE3C_IL1a: BioMAP Diversity Plus: BE3C Assay for Interleukin-1 alpha (IL1a) Biomarker Activity (AID 2283016; active = hit-call score of the fitted dose curve at least 0.9, where 1 is the maximum; inactive = score below 0.9); details: primary human bronchial epithelial cells; actives raise or lower the signal
In short: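 BE3C primary human bronchial epithelium; cpd 24 h; IL-1a by ELISA; bidirectional fit vs DMSO; parallel SRB (0.1% SRB, 10% TCA fix, 560 nm) for cytotoxicity.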

[17] = read-out: Monocyte Chemoattractant Protein-1 (MCP1), CCL2 (gene 6347); assay: BSK_4H_MCP1: BioMAP Diversity Plus: 4H Assay for Monocyte Chemoattractant Protein-1 (MCP1) Biomarker Activity (AID 2283018; active = hit-call score of the fitted dose curve at least 0.9, where 1 is the maximum; inactive = score below 0.9); details: primary human endothelial cells (HUVEC); actives raise or lower the signal
In short: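 ELISA read-out of MCP-1 from human vascular endothelial primary cells taken at 24 hours after compound exposure. Activity was fitted in both directions relative to DMSO, which served as negative control.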

[18] = read-out: Human Leukocyte Antigen - DR isotype (HLADR), HLA-DRA (gene 3122); assay: BSK_3C_HLADR: BioMAP Diversity Plus: 3C Assay for Human Leukocyte Antigen - DR isotype (HLADR) Biomarker Activity (AID 2283019; active = hit-call score of the fitted dose curve at least 0.9, where 1 is the maximum; inactive = score below 0.9); details: primary human endothelial cells (HUVEC); actives raise or lower the signal
In short: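 HUVEC, 3C stimulation, 24 h post-dose; HLA-DR by ELISA; bidirectional curve fit vs DMSO baseline; gain or loss of signal scored.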

[19] = read-out: Interleukin-8 (IL8), CXCL8 (gene 3576); assay: BSK_3C_IL8: BioMAP Diversity Plus: 3C Assay for Interleukin-8 (IL8) Biomarker Activity (AID 2283020; active = hit-call score of the fitted dose curve at least 0.9, where 1 is the maximum; inactive = score below 0.9); details: primary human endothelial cells (HUVEC); actives raise or lower the signal
In short: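 ELISA read-out of IL-8 from human umbilical vein endothelium, measured 24 h after chemical dosing. Activity is expressed relative to DMSO negative control, with both increases and decreases fitted.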

Measured: AC50

Chain of Retinoic acid receptor RXR-alpha (Homo sapiens) (P19793 whole entry, looked up, the tested form may be a part): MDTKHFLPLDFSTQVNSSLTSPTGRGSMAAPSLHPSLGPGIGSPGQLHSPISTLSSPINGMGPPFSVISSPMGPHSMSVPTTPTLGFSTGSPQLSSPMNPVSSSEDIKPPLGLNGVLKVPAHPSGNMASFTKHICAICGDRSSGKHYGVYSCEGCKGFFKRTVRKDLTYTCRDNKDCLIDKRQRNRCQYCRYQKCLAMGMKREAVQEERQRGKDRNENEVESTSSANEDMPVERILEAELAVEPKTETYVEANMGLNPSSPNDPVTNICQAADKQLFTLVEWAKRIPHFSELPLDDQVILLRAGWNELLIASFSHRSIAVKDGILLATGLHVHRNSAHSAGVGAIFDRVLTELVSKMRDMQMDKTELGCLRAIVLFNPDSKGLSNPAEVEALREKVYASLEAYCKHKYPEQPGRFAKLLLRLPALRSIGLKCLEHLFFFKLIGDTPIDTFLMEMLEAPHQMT
Chain of human RAR-related Orphan Receptor beta (RORb), RORB (gene 6096) (Q92753 whole entry, looked up, the tested form may be a part): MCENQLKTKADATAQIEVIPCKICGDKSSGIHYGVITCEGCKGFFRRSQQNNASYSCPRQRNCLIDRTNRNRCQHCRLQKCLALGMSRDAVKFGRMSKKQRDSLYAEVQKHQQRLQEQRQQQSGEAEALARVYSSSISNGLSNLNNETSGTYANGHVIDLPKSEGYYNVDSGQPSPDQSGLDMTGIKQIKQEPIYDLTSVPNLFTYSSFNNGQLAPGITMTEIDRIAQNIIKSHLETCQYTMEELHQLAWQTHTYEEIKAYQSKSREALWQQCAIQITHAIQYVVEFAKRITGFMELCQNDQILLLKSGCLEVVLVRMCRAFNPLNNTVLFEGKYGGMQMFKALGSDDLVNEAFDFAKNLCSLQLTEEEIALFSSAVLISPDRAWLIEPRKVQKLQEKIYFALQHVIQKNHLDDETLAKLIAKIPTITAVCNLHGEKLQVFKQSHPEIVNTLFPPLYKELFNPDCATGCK
Chain of human Peroxisome Proliferator-activated Receptor delta (PPARd), PPARD (gene 5467) (Q03181 whole entry, looked up, the tested form may be a part): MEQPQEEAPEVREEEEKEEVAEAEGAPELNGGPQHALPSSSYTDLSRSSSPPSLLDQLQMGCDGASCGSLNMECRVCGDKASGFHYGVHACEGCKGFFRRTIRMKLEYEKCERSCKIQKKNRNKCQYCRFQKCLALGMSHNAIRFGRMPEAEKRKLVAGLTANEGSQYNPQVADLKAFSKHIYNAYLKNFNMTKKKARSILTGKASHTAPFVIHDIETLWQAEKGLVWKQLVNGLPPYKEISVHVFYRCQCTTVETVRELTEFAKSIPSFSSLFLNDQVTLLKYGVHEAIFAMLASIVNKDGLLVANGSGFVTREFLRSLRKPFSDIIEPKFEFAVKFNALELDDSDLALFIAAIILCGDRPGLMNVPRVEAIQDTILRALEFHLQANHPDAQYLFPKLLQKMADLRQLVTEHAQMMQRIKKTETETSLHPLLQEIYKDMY
Chain of human Retinoid X Receptor beta (RXRb), RXRB (gene 6257) (P28702 whole entry, looked up, the tested form may be a part): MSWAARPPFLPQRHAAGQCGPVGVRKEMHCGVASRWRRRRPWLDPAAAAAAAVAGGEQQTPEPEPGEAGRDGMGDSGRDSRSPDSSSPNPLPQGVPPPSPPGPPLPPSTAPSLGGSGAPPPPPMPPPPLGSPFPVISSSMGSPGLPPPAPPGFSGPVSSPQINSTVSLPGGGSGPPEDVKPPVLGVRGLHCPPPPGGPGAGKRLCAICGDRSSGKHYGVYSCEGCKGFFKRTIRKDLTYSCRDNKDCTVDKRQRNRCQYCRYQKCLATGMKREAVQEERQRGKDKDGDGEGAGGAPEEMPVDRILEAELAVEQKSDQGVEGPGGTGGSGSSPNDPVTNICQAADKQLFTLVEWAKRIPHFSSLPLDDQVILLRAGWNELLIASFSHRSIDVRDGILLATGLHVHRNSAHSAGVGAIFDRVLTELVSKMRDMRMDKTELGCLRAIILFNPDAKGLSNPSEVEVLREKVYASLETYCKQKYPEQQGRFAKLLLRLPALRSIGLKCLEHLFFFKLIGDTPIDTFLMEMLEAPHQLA
Chain of E-selectin (Homo sapiens) (P16581 whole entry, looked up): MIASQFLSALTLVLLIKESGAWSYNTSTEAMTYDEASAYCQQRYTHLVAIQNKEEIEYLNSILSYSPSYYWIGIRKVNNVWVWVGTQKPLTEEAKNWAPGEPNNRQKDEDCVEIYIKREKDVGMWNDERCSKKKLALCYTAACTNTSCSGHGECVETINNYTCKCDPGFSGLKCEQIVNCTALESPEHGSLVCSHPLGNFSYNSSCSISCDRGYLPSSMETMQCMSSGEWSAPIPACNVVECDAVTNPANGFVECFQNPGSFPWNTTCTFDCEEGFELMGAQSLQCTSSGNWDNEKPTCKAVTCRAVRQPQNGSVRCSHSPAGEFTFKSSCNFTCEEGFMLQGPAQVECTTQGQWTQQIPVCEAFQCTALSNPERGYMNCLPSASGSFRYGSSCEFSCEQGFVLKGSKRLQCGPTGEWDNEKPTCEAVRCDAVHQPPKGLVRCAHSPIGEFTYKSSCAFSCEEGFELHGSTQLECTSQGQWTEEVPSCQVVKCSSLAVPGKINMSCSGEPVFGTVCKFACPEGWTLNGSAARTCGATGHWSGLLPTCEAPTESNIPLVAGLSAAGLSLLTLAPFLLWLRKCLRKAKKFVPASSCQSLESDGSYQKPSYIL
Chain of human Retinoic Acid Receptor gamma (RARg), RARG (gene 5916) (P13631 whole entry, looked up): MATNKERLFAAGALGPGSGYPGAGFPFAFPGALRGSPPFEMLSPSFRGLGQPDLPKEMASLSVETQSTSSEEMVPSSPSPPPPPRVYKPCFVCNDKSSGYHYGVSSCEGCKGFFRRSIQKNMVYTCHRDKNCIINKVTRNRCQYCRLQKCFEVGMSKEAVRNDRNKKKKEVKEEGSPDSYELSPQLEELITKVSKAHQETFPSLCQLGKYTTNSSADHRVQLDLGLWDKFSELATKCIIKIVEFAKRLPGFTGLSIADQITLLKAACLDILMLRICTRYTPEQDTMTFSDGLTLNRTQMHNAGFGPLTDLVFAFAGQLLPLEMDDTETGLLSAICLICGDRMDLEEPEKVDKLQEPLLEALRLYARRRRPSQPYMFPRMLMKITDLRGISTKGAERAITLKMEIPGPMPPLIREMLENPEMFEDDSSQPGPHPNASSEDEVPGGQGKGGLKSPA
Chain of Nuclear receptor subfamily 1 group I member 2 (Homo sapiens) (O75469 whole entry, looked up, the tested form may be a part): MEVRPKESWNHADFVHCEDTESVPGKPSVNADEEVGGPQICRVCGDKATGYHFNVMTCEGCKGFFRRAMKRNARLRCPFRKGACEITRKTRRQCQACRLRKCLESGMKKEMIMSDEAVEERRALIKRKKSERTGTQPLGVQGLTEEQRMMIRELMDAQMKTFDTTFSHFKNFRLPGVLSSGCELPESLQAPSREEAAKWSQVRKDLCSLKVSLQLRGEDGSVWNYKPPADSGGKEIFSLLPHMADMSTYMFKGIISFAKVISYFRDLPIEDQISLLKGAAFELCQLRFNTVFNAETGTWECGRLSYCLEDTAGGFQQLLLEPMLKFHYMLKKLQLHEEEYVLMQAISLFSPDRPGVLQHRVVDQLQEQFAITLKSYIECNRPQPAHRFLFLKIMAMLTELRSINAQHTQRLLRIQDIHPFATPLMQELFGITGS
Chain of human Thyroid Receptor alpha (THRa1), THRA (gene 7067) (P10827 whole entry, looked up, the tested form may be a part): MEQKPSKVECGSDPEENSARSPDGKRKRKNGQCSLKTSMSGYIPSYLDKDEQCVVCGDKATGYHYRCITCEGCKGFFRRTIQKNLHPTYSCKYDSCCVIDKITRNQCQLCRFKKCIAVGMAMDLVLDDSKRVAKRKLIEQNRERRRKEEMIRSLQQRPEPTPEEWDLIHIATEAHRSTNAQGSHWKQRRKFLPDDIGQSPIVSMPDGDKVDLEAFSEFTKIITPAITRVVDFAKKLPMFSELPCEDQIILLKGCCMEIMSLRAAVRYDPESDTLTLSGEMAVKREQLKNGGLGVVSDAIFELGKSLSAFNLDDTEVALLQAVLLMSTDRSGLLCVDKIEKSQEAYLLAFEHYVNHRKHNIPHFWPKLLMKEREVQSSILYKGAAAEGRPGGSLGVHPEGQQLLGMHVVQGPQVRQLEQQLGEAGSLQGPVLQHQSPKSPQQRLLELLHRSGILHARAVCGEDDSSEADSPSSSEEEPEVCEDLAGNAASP
Chain of human RAR-related Orphan Receptor gamma (RORg), RORC (gene 6097) (P51449 whole entry, looked up, the tested form may be a part): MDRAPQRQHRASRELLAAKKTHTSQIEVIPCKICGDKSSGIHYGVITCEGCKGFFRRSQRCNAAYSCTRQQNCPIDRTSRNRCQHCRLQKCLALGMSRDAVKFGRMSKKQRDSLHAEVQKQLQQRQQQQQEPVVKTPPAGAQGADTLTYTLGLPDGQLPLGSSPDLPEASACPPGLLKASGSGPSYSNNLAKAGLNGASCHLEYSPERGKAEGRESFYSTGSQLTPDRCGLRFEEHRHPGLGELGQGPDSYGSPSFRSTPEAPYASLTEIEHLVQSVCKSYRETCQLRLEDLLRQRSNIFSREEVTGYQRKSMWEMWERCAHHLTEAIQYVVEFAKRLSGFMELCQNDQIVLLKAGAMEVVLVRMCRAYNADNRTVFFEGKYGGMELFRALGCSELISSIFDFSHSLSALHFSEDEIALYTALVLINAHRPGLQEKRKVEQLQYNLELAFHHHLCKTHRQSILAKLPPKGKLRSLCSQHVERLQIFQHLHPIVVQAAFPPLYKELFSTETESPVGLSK
Chain of Peroxisome proliferator-activated receptor gamma (Homo sapiens) (P37231 whole entry, looked up, the tested form may be a part): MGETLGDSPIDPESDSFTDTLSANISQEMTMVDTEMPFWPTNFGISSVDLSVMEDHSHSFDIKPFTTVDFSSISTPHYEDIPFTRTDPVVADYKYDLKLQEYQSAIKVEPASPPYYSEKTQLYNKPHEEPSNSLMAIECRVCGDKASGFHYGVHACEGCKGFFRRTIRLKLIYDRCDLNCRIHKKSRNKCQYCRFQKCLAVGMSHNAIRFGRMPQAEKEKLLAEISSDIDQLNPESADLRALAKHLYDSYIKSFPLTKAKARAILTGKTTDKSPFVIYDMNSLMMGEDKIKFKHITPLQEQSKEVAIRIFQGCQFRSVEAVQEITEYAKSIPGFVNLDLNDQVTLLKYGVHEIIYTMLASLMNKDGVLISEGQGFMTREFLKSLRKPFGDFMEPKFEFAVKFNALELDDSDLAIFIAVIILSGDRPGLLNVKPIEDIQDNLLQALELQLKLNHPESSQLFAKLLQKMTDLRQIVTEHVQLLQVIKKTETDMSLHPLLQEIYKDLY

CC1(C)O[C@@H]2C[C@H]3[C@@H]4C[C@H](F)C5=CC(=O)CC[C@]5(C)[C@H]4[C@@H](O)C[C@]3(C)[C@]2(C(=O)CO)O1
inactive: [1] | [3] | [5] | [6]
active: [2] 27 µM | [4] 31.8 µM

Cc1cc(C)c(C)c(C)c1
inactive: [1] | [2] | [7] | [8] | [9] | [4] | [5] | [6]

CC(C)(C)c1ccc(-c2ccc(C(C)(C)C)cc2)cc1
inactive: [1] | [2] | [8] | [3] | [4] | [5]

NC(=O)c1ccccc1O
inactive: [1] | [2] | [3]

O=C1c2cccc(O)c2C(=O)c2c(O)cc(CO)cc21
active: [12] 50.3 µM | [2] 5.78 µM
inactive: [10] | [11] | [7] | [3] | [4] | [5] | [6]

c1c[nH]cn1
inactive: [10] | [11] | [12] | [2] | [7] | [8]

c1ccc(CCCc2ccncc2)cc1
inactive: [1] | [2] | [9] | [3] | [4] | [5]

C=CCOc1c(Br)cc(Br)cc1Br
active: [13] 28.7 µM | [14] 25.8 µM | [2] 27.4 µM | [3] 56.2 µM | [4] 6.51 µM | [15] 20 µM | [16] 20 µM | [17] 20 µM | [18] 24.8 µM
inactive: [10] | [11] | [12] | [7] | [8] | [9] | [5] | [19] | [6]

CCCCCCC(O)CO (stereo not given)
inactive: [1] | [7] | [9] | [3]

CCOC(=O)c1ccccc1C(=C1C=C(Br)C(=O)C(Br)=C1)c1cc(Br)c(O)c(Br)c1
inactive: [2]
active: [13] 21.1 µM and 21.2 µM | [14] 20.1 µM and 19.1 µM | [12] 3.1 µM | [15] 21 µM and 19.9 µM | [16] 4.38 µM and 4.46 µM | [17] 15.5 µM and 13.5 µM | [18] 19.5 µM and 16 µM | [19] 20.2 µM and 21.7 µM

CC(=O)OCCC1CCCCC1
inactive: [1] | [2] | [5]

Cc1cc(C)c(C)cc1C
inactive: [1] | [4] | [6]

C/C=C\C/C=C/CCCCCCCCOC(C)=O
inactive: [13] | [8] | [3] | [5] | [17] | [19] | [6]
active: [14] 22.3 µM | [12] 8.89 µM | [2] 40.8 µM | [15] 19.6 µM | [16] 12.1 µM | [18] 27 µM

CC1OC1C1CCC2(C)OC2C1 (stereo not given)
inactive: [13] | [11] | [14] | [8] | [3] | [15] | [16] | [17] | [18] | [19]
active: [2] 23.4 µM
